In the library only some 7.5% were active in any assay of this set; here they are far more common.
FLuc modulator: qHTS profiling assay for firefly luciferase inhibitor/activator using purifed enzyme and Km concentrations of substrates (counterscreen for miR-21 project). Potency, µM (series often up to 57.5 µM), actives largely listed as inhibitors. Luciferin 4-monooxygenase (Photinus pyralis), P08659. AID 588342, 2011. purified FLuc, Km substrates, luminescence inhibition. 6.9% of 360,000 active; further: nearly all actives have a fitted effect of over 55% in size
Target sequence (P08659 whole entry, looked up): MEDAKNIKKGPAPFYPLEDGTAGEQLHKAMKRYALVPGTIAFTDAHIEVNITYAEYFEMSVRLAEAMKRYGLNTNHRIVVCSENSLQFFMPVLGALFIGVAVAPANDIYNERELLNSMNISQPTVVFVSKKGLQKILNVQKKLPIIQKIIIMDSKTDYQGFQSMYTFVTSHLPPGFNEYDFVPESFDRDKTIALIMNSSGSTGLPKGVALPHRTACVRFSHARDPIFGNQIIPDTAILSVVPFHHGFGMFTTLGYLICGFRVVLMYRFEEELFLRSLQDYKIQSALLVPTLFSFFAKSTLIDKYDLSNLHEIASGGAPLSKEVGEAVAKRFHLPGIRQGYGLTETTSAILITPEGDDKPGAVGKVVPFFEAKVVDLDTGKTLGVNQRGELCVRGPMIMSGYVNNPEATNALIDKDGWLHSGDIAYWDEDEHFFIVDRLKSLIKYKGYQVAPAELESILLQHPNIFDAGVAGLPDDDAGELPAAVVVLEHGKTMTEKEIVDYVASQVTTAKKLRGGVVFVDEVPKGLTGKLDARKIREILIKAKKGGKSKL
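Purified P. pyralis luciferase (10nM final) with 10uM D-luciferin and 10uM ATP (Km levels) in 50mM Tris acetate pH 7.5, 10mM Mg acetate, 0.01% Tween-20, 0.05% BSA; qHTS 6-point titration, ~60 µM downward; luminescence read.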
SMN2 splice enh: qHTS Assay for Enhancers of SMN2 Splice Variant Expression; HEK293 SMN2-luciferase splicing reporter, luminescence, 30-36 h; Potency, µM (titrated, usually from 46.1 µM), actives largely listed as activators; 2.8% of 210,000 active; AID 1458, 2008; further: nearly all actives have a fitted effect of over 55% in size
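HEK293 cells carry an SMN2 minigene-luciferase reporter in which exon 7 inclusion puts luciferase in frame. Cells were seeded at 2000 cells/well, attached for 10-12 hours, then exposed to compounds for 30-36 hours at 37C before ONE-Glo luminescence.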
Rab9 prom act: qHTS Assay for Rab9 Promoter Activators; Huh7 Rab9 promoter-luciferase reporter, luminescence, 24 h; Potency, µM (highest dose often 9.22 µM), usual class: activators; 2.8% of 320,000 active; AID 485297, 2010; further: nearly all actives have a fitted effect of over 60% in size
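Luciferase signal after 10 min detection reagent at ambient indicates Rab9 promoter upregulation; stably transfected Huh7 cells were treated 24 h with compound in DMSO at 37 °C, 5% CO2.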
ELG1 genotox: qHTS screen for small molecules that induce genotoxicity in human embryonic kidney (HEK293T) cells expressing luciferase-tagged ELG1 | 1.3% of 330,000 active | Potency, µM (titrated, usually from 46 µM), usual class: activators | HEK293T ELG1-luciferase reporter, luminescence, 16 h; further: nearly all actives have a fitted effect of over 60% in size
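DMSO vehicle served as control against compound-treated ELG1-luciferase HEK293T cells; exposure lasted 16 hr at 37 °C and 5% CO2, followed by ONE-Glo luminescence detection after 30 min.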
NPC1 promoter act: qHTS Assay for NPC1 Promoter Activators | Huh7 NPC1 promoter luciferase reporter, 24 h | Potency, µM (top dose mostly 9.22 µM), usual class: activators | 2.4% of 320,000 active | AID 485313, 2010; further: nearly all actives have a fitted effect of over 60% in size
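Compounds in DMSO were transferred onto Huh7 NPC1-luciferase reporter cells pre-incubated 2 h; after 24 h at 37 °C, Amplite reagent was dispensed and luminescence recorded 10 min later.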
KinaseGlo FLuc: Counterscreen for Luciferase (Kinase-Glo TM) Inhibition | Kinase-Glo luciferase, ATP luminescence, 8 min | Luciferin 4-monooxygenase (Photuris pensylvanica), Q27757 | 0.28% of 200,000 active | Potency, µM (highest dose often 38.3 µM), usual class: inhibitors; further: nearly all actives have a fitted effect of over 60% in size
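Luminescence was the read-out, taken after 8-minute incubation at ambient temperature. Luciferase turned over luciferin with 10 uM ATP in imidazole pH 7.2 buffer containing KCl, MgCl2, Tween 20 and BSA.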
Large screens that a line does not name were inactive. The call rests on the fitted dose curve; in most records, active means well fitted curve in the direction sought with a large enough effect; inconclusive means small, poorly fitted or top-dose-only effect, or another doubt; inactive means no such curve, though single readings can be large; an effect the other way counts as inactive or inconclusive.

COc1ccc(-c2ccc(SCC(=O)N3CCCC3)nn2)cc1OC	FLuc modulator inconclusive
Cc1ccc(N2C(=O)N(CC(=O)Nc3ccc(F)c(F)c3)C(=O)C2C)cc1 (centres undefined)	FLuc modulator inconclusive (no result: SMN2 splice enh, KinaseGlo FLuc)
CN(C)c1ccc(N=C/C=C2\N(C)c3ccccc3C2(C)C)cc1	FLuc modulator 15µM
COc1ccc(OC)c(NC(=O)/C=C/c2ccc(S(=O)(=O)N3CCOCC3)cc2)c1	none (no result: SMN2 splice enh, KinaseGlo FLuc)
CC(=O)c1cccc(NC(=O)CC2S/C(=N/N=C/c3ccccc3)NC2=O)c1 (centres undefined)	none
Cc1n[nH]c(=O)n1-c1ccc(OCc2ccccc2)cc1	FLuc modulator 21.3µM, Rab9 prom act 2.82µM, ELG1 genotox inconclusive, NPC1 promoter act inconclusive (no result: SMN2 splice enh)
COc1cc(/C=C/C(=O)NC(=O)c2ccccc2O)ccc1OC(C)=O	FLuc modulator 3µM, Rab9 prom act inconclusive, ELG1 genotox inconclusive, NPC1 promoter act inconclusive (no result: SMN2 splice enh, KinaseGlo FLuc)
Cc1cc(NC(=O)c2ccc3nc(C)sc3c2)no1	FLuc modulator inconclusive, SMN2 splice enh 4µM, Rab9 prom act 1.8µM, ELG1 genotox 9.2µM, NPC1 promoter act 0.89µM
CC(=O)Nc1ccc(-c2csc(N/N=C(/C)c3ccccc3)n2)cc1	FLuc modulator 21µM (no result: SMN2 splice enh, KinaseGlo FLuc)
O=C(CSc1nc2ccccc2s1)CSc1nc2ccccc2s1	none
Cc1cc(NC(=O)COC(=O)c2ccccc2Cl)no1	none (no result: FLuc modulator, SMN2 splice enh, Rab9 prom act, NPC1 promoter act, KinaseGlo FLuc)
COC(=O)[C@@]1(Cc2ccccc2)[C@H]2c3cc(C(=O)N(C)C)n(Cc4nc5ccccc5[nH]4)c3C[C@H]2CN1C(=O)c1ccccc1	none (no result: FLuc modulator, Rab9 prom act, ELG1 genotox, NPC1 promoter act)
CCN(CC)c1ccc2cc(-c3nnc(-c4ccccc4)o3)c(=O)oc2c1	FLuc modulator inconclusive, SMN2 splice enh 11.2µM, Rab9 prom act inconclusive, ELG1 genotox inconclusive, NPC1 promoter act 2.82µM
O=C(O)c1cccc(NC(=S)N/N=C/c2cccc(O)c2)c1	FLuc modulator 2.1µM
O=C(CC1Nc2ccccc2NC1=O)NCCc1ccccc1 (centres undefined)	none
CCc1cccc(NC(=O)Nc2cccs2)c1	FLuc modulator 8.5µM, SMN2 splice enh 13µM, Rab9 prom act 2.8µM, ELG1 genotox inconclusive, NPC1 promoter act inconclusive
CC(C)(C)c1ccc(C(=O)Nc2cnccn2)cc1	FLuc modulator 1.3µM, SMN2 splice enh 28µM, Rab9 prom act 0.56µM, ELG1 genotox 0.65µM, NPC1 promoter act 1.8µM
CC(=O)Nc1ccc(NC(=O)/C=C/c2ccccc2)cc1	FLuc modulator inconclusive
Cc1ccc(C(=O)COC(=O)C2CC3CCCC(C2)C3=O)cc1[N+](=O)[O-] (centres undefined)	none (no result: SMN2 splice enh, KinaseGlo FLuc)
CCc1ccccc1NC(=O)Nc1ccsc1C(=O)OC	FLuc modulator inconclusive (no result: SMN2 splice enh, KinaseGlo FLuc)
O=C(COC(=O)c1ccc2c(c1)OCCO2)Nc1ccc(F)cc1F	none (no result: FLuc modulator, SMN2 splice enh, Rab9 prom act, NPC1 promoter act, KinaseGlo FLuc)
COc1cccc(/C=N/Nc2ncnc3scc(-c4ccccc4)c23)c1O	FLuc modulator 21µM
COc1ccc(/C=C/C(=O)Nc2ccccc2)cc1OC	FLuc modulator 13µM, SMN2 splice enh 13µM, Rab9 prom act 3.2µM, ELG1 genotox inconclusive, NPC1 promoter act inconclusive
O=C(NC1CCCCC1)c1ccc2c(c1)N(Cc1cccc(Cl)c1)C(=O)c1ccccc1S2=O (centres undefined)	none (no result: SMN2 splice enh, Rab9 prom act, ELG1 genotox, NPC1 promoter act, KinaseGlo FLuc)
O=C(NCCc1c[nH]c2ccccc12)c1c(Cl)nc2sccn12	Rab9 prom act inconclusive, NPC1 promoter act inconclusive
N/C(=N/OCC(=O)Nc1cccc2ccccc12)c1nonc1N	none
CCC(=O)Nc1cccc(-c2cn3cccc(C)c3n2)c1	FLuc modulator 7.6µM, Rab9 prom act inconclusive, NPC1 promoter act inconclusive (no result: SMN2 splice enh, KinaseGlo FLuc)
Cc1ccn2c(NCc3ccccc3)c(-c3cccs3)nc2c1	FLuc modulator 15µM, SMN2 splice enh inconclusive, Rab9 prom act 3.2µM, NPC1 promoter act inconclusive
COC(=O)C1(CC2CC(c3ccc(Cl)cc3)=NO2)CCN(C(=O)OC(C)(C)C)CC1 (centres undefined)	none (no result: SMN2 splice enh, KinaseGlo FLuc)
COc1ccc(-c2[nH]nc3nc(-c4cc(OC)c(OC)c(OC)c4)cc(C(=O)O)c23)cc1	FLuc modulator 2.7µM (no result: SMN2 splice enh, Rab9 prom act, ELG1 genotox, NPC1 promoter act, KinaseGlo FLuc)
COc1ccc(-c2noc(CSc3nc(N)cc(=O)[nH]3)n2)cc1	FLuc modulator 21µM (no result: SMN2 splice enh, KinaseGlo FLuc)
C/C(=C\C(=O)c1ccccc1)NNC(=O)c1ccc(Cl)cc1	none (no result: SMN2 splice enh, KinaseGlo FLuc)
CCOc1ccccc1C(=O)NN1C(=O)C2CCCCC2C1=O (centres undefined)	none
CCOC(=O)C(C(=O)OCC)N(C#N)c1nc(SC)nc(N(C)C)n1	none
CCn1c(CNC(=O)c2cccc(C)c2)nnc1SCC(=O)Nc1nnc(C)s1	none (no result: SMN2 splice enh, KinaseGlo FLuc)
O=C(/C=C/c1ccc([N+](=O)[O-])cc1)NCCc1ccccc1	none
CC(=O)C1=C(c2ccccc2)N(C(C)=O)n2c(nnc2C2CCCCC2)S1	none (no result: SMN2 splice enh, Rab9 prom act, ELG1 genotox, NPC1 promoter act, KinaseGlo FLuc)
O=C(/C=C/Sc1ccccc1)c1ccccc1	FLuc modulator 0.426µM, ELG1 genotox inconclusive
COc1ccccc1/C=C1\N=C(C(C)(C)C)OC1=O	FLuc modulator 17µM (no result: SMN2 splice enh, KinaseGlo FLuc)
COc1ccc(Br)cc1C1Nc2cccc3cccc(c23)N1	ELG1 genotox inconclusive, NPC1 promoter act inconclusive (no result: SMN2 splice enh, KinaseGlo FLuc)

From PubChem BioAssay
